Consider 8 compounds from PubChem BioAssay (Tox21).

Assay [1] addresses Thyrotropin receptor (Homo sapiens) (UniProt P16473). As to the kind of experiment: qHTS assay to identify small molecule antagonists of the thyroid stimulating hormone receptor (TSHR) signaling pathway (AID 1259385; calls by dose curve; further: nearly all actives have a fitted effect of over 20% in size). The method, boiled down: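 TSHR-HEK293 cells (800/well) plated 18 h, then compounds with Ro20-1724 and TSH at 1.5 ng/mL final, 30 min at room temperature. cAMP quantified by HTRF (cAMP-d2/anti-cAMP-cryptate, 1 h); 15 concentrations in triplicate.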

The nature of assay [2]: qHTS assay to identify small molecule agonists of the estrogen receptor alpha (ER-alpha) signaling pathway in the presence of an antagonist - cell viability counter screen (AID 1259386).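 Further: series mostly up to about 92 µM; cells exposed to compounds for 22 h at 37 °C before the viability read; nearly all actives have a fitted effect of over 30% in size.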 Summed up:
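Cell viability in VM7Luc4E2 cells (endogenous full-length ER-alpha) measured by CellTiter-Fluor fluorescence in the same wells as the luciferase screen. Cells pre-cultured 5 days in charcoal-stripped serum, then treated 22 h with compounds at 15 concentrations plus 10.0nM ICI-182,780.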

Assay [3] has as its target Progesterone receptor (Homo sapiens) (UniProt P06401). Nature of the assay: qHTS assay to identify small molecule agonists of the progesterone receptor (PR) signaling pathway (AID 1346784; calls by dose curve; further: nearly all actives have a fitted effect of over 30% in size). Summed up:
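Agonist mode, quantitative HTS format in a HEK 293T line expressing a UAS-controlled beta-lactamase reporter; 16 hr compound exposure at 37C in 2% charcoal-stripped FBS, then LiveBLAzer B/G FRET fluorescence.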

Assay [4] has the same target. Nature of the assay: qHTS assay to identify small molecule antagonists of the progesterone receptor (PR) signaling pathway (AID 1346795; active means well fitted inhibition curve with a large enough effect in the signal ratio in the repeat runs, not every such curve was filed as active; the % refers to the signal ratio; further: potency means the concentration at half of the fitted maximal effect). The method, boiled down:
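HEK293T PR-UAS-bla reporter cells in charcoal-stripped serum (2%) received compound after a 6 hr settling period, followed by R5020 agonist at 1 nM final; 16 hr incubation preceded the FRET substrate step and fluorescence measurement.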

A short description of assay [5]: qHTS assay to identify small molecule antagonists of the progesterone receptor (PR) signaling pathway - cell viability counter screen (AID 1346798). Further: series mostly up to about 92 µM; nearly all actives have a fitted effect of over 50% in size. Summed up:
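Same-well multiplex: after 16 hr at 37C with compound and R5020 stimulation, HEK293T cells carrying a UAS-bla reporter received LiveBLAzer substrate (2 hr RT), then CellTiter-Glo (30 min RT) for luminescent viability.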

A short description of assay [6]: qHTS assay to identify small molecule agonists of the progesterone receptor (PR) signaling pathway - cell viability counter screen (AID 1346799; calls by dose curve; further: nearly all actives have a fitted effect of over 45% in size). Summed up:
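Counter screen for cytotoxicity: compound-treated PR-UAS-bla HEK293T cells (16 hr, 37C, 5% CO2) were assayed with CellTiter-Glo, luminescence measured after 30 min at room temperature.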

A short description of assay [7]: qHTS assay to identify small molecule antagonists of the TGF-beta/Smad signaling pathway - cell viability counter screen (AID 1346824). Further: nearly all actives have a fitted effect of over 50% in size. The method, boiled down: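 SBE-bla HEK 293T cells, incubated overnight, then compound plus 0.25 ng/mL TGF-beta1 (stock added) for 5 hr at 37 C. Viability was read in the same wells by CellTiter-Glo luminescence after 30 min at room temperature.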

The nature of assay [8]: qHTS assay to identify small molecule agonists of the TGF-beta/Smad signaling pathway - cell viability counter screen (AID 1346829). Further: top concentration of the series differs between compounds; nearly all actives have a fitted effect of over 45% in size. Summed up:
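Compound-treated SBE-bla HEK 293T cells (5 hr, 37 C) were assessed for viability with CellTiter-Glo in parallel with the reporter read.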

The nature of assay [9]: qHTS assay to identify small molecule agonists of the TGF-beta/Smad signaling pathway (AID 1346859; active means well fitted activation curve with a large enough effect in the signal ratio in the repeat runs, not every such curve was filed as active; the % refers to the signal ratio; further: series mostly up to about 77 µM). Summed up:
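Smad-responsive beta-lactamase reporter cells (HEK 293T) received compounds from DMSO stocks after overnight attachment, were incubated 5 hr, then treated 2 hr with FRET substrate before dual-emission fluorescence measurement (405 nm excitation).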

Assay [10] deals with Thyrotropin-releasing hormone receptor (Homo sapiens) (UniProt P34981). As to the kind of experiment: qHTS assay to identify small molecule antagonists of the thyrotropin-releasing hormone receptor (TRHR) signaling pathway (AID 1346877; active means well fitted inhibition curve with a large enough effect in the repeat runs, not every such curve was filed as active; further: series mostly up to about 51 µM). The method, boiled down:
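TRHR-expressing HEK293 cells loaded with calcium dye for 2 h at 37 C; compounds pre-incubated 5 min at room temperature before TRH challenge at 1 nM final. Intracellular calcium fluorescence read kinetically for 3 min; 15 concentrations in triplicate.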

Assay [11] shares this target. As to the kind of experiment: qHTS assay to identify small molecule agonists of the thyrotropin-releasing hormone receptor (TRHR) signaling pathway (AID 1346891; calls by dose curve; further: series mostly up to about 58 µM). Summed up: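 Agonist-mode calcium mobilisation screen: TRHR-transfected HEK293 cells cultured overnight (18 h), dye-loaded for 2 h at 37 °C, exposed to compounds, and monitored by fluorescence for 3 min.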

Assay [12] is described as follows: Human pregnane X receptor (PXR) small molecule agonists, qHTS cell viability counter screen (AID 1346977). Further: nearly all actives have a fitted effect of over 50% in size. Summed up: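 Measures live-cell protease fluorescence (CellTiter-Fluor) in PXR-Luc HepG2 cells treated 24hr with compounds at 37C. Cells had 5hr to attach before pin transfer of DMSO solutions.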
A short description of assay [13]: Caspase-3/7 induction in HepG2 cells by small molecules, qHTS assay (AID 1346978). Further: nearly all actives have a fitted effect of over 15% in size. The method, boiled down: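 Wild-type HepG2 cells, 2,000/well, settled 5 hr at 37 C and 5% CO2, then compound-treated for 17 hr; caspase-3/7 activity read by luminescent Caspase-Glo 3/7 after 30 min at room temperature.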
Assay [14] can be described thus: Caspase-3/7 induction in CHO-K1 cells by small molecules, qHTS cell viability counter screen (AID 1346979). Further: nearly all actives have a fitted effect of over 35% in size. Further: potency means the concentration at half of the fitted maximal effect. Summed up: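 In the same wells as the caspase read, viability of compound-treated wild-type CHO-K1 cells was assessed using CellTiter-Fluor, added after 16hr at 37C and measured by fluorescence following 1hr further incubation.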
Assay [15] is described as follows: Caspase-3/7 induction in CHO-K1 cells by small molecules, qHTS assay (AID 1346980). Further: nearly all actives have a fitted effect of over 15% in size. The method, boiled down:
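Wild-type CHO-K1 cells exposed to compounds for 17hr at 37 C, 5% CO2. Caspase-3/7 activity then measured by Caspase-Glo 3/7 luminescence after 30min at room temperature.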

Assay [16] can be described thus: Caspase-3/7 induction in HepG2 cells by small molecules, qHTS cell viability counter screen (AID 1346981). Further: series mostly up to about 92 µM; nearly all actives have a fitted effect of over 30% in size. The method, boiled down: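 Wild-type HepG2 cells, 2,000/well, settled 5 hr at 37 C, 5% CO2 before compound addition. Viability read by CellTiter-Fluor fluorescence, reagent added after 16 hr compound exposure, then 1 hr at 37C, in the same wells as the caspase read.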

The target of assay [17] is Nuclear receptor subfamily 1 group I member 2 (Homo sapiens) (UniProt O75469). As to the kind of experiment: Human pregnane X receptor (PXR) small molecule agonists, qHTS assay (AID 1346982). Further: nearly all actives have a fitted effect of over 35% in size. The method, boiled down:
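PXR-Luc HepG2 reporter cells (CYP3A4-driven luciferase) in 5% charcoal-stripped FBS medium, plated 5 h before compound addition, then treated 24 h at 37C. Luciferase read by ONE-Glo luminescence after 30 min at room temperature.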

Unmarked numbers belong to inactive results. Results filed as inconclusive are left out. Calls of active or inactive are those of the source. Unless noted, the call rests on the fitted dose curve; in most records, active means well fitted curve in the direction sought with a large enough effect in the repeat runs; inconclusive means weak or mixed curves; inactive means no such curve, though single readings can be large; an effect the other way counts as inactive or inconclusive.

Thyrotropin-releasing hormone receptor (Homo sapiens), sequence (P34981 whole entry, looked up): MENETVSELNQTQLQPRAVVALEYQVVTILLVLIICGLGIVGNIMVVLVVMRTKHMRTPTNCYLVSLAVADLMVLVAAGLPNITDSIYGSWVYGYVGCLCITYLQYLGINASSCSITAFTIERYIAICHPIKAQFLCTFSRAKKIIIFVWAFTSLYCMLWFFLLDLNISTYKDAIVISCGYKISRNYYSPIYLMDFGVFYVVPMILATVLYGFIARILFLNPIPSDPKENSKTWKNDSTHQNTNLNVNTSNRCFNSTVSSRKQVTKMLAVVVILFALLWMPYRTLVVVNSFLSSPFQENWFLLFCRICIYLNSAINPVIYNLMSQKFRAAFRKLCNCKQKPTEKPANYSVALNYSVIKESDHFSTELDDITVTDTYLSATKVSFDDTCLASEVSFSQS
Thyrotropin receptor (Homo sapiens), sequence (P16473 whole entry, looked up): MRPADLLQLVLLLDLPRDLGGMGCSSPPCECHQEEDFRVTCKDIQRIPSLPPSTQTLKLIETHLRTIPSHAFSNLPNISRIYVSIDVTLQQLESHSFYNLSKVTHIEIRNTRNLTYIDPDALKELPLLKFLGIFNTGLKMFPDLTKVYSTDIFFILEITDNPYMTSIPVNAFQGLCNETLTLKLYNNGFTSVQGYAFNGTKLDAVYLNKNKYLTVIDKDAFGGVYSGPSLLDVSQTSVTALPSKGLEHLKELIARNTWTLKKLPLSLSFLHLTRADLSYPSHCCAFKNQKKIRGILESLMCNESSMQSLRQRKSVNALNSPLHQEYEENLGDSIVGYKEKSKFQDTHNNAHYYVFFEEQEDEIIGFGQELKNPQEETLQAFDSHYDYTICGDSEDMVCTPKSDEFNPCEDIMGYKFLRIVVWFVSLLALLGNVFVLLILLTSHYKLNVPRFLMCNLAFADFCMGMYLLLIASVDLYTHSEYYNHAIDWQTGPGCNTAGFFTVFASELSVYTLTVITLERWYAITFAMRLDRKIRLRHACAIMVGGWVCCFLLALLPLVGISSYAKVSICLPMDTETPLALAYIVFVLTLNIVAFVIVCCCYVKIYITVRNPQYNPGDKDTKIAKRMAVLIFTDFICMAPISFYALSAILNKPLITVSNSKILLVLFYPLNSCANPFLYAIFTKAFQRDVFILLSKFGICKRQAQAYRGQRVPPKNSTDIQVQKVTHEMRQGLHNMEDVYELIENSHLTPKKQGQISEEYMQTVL
Nuclear receptor subfamily 1 group I member 2 (Homo sapiens), sequence (O75469 whole entry, looked up): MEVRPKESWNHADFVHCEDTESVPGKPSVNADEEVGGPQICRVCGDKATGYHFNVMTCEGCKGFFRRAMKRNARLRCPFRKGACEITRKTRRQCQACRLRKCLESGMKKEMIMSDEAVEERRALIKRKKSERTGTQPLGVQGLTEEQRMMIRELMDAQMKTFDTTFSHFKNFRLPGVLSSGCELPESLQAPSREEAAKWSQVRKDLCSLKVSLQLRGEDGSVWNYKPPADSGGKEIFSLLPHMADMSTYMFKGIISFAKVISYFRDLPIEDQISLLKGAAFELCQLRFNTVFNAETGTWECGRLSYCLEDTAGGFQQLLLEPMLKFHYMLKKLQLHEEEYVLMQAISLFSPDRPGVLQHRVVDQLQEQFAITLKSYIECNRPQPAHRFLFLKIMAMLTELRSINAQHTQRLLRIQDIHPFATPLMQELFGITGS
Progesterone receptor (Homo sapiens), sequence (P06401 whole entry, looked up): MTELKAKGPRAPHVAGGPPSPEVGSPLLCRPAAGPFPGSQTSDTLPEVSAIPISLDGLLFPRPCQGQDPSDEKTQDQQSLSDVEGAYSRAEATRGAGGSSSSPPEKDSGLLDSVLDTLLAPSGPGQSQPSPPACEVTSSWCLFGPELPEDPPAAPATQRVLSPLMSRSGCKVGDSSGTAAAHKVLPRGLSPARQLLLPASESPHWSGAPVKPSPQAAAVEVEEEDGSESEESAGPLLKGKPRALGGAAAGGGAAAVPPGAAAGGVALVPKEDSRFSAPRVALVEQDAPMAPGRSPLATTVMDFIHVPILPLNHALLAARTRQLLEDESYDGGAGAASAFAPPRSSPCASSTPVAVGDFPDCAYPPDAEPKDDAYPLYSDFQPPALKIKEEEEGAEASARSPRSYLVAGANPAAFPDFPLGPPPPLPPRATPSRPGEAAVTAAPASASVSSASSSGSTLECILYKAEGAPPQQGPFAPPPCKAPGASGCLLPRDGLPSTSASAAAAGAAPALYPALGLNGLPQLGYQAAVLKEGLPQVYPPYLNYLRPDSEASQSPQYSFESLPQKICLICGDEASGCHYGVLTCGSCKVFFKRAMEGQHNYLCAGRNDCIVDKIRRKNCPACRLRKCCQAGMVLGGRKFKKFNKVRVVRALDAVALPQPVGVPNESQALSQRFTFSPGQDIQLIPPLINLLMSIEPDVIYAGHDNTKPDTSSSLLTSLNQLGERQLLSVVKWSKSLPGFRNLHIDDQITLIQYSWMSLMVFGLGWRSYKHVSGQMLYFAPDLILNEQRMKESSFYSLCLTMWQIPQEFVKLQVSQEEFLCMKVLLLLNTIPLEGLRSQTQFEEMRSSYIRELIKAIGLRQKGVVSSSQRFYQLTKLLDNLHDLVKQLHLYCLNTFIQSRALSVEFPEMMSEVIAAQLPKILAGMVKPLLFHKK

As for `c1ccc(C2CC2)c(OCC2=NCCN2)c1`, the Potency result in assay [1], in assay [2], in [3], in [4], in [5] and in assay [6] was “inactive” in each case. Moreover, the Potency result in assay [7], in [8], in assay [10], in assay [11], in [12] and in [13] was “inactive” each time. Also, the Potency result in assay [14], in assay [15], in assay [16] and in assay [17] was “inactive” each time. In addition, in assay [9], the result was inactive.
`CCCCCC[N+](=O)[O-]`: the Potency result in assay [1], in [2], in assay [3], in assay [4], in assay [5] and in assay [6] was “inactive” in each case. The Potency result in assay [7], in assay [8], in assay [10], in assay [11], in [12] and in assay [13] was “inactive” throughout. The Potency result in [14], in assay [15] and in assay [16] was “inactive” each time. Further, in assay [9], the compound was called inactive.
For `CC(=O)C(C)(C)C`, the Potency entry in [1], in [2], in [3], in [4], in assay [5] and in [6] was “inactive” each time. Besides, the Potency result in assay [7], in [8], in [10], in assay [11], in assay [12] and in [13] was “inactive” throughout. Moreover, the Potency result in assay [14], in assay [15], in assay [16] and in assay [17] was “inactive” each time. Besides, the compound was called inactive in [9].
As for `CC1Sc2c(C(=O)O)c(=O)c3cc(F)c(N4CCNCC4)cc3n21` (stereo not given), the Potency result in [1], in assay [2], in assay [3], in assay [4], in assay [5] and in assay [6] was “inactive” each time. Also, the Potency result in assay [7], in assay [8], in assay [10], in assay [11], in [12] and in [13] was “inactive” in each case. Moreover, the Potency result in [14], in assay [15] and in [16] was “inactive” throughout. Further, the outcome in [9] was inactive.
Regarding `CC(C)(OO)c1ccccc1`, the Potency entry in assay [1], in assay [2], in assay [3], in [4], in assay [5] and in assay [6] was “inactive” in each case. Besides, the Potency result in [7], in [8], in [10], in assay [12], in [13] and in assay [14] was “inactive” throughout. Further, the Potency entry in assay [15], in [16] and in [17] was “inactive” in each case. For the same compound, in [9], the compound was classed as inactive.
As to `C=CCOC(C)=O`, the Potency result in assay [1], in assay [2], in assay [3], in [5], in assay [6] and in assay [7] was “inactive” in each case. The Potency entry in assay [8], in [10], in assay [12], in assay [13], in [14] and in assay [15] was “inactive” each time. The Potency result in assay [16] and in [17] was “inactive” in each case. Moreover, the Potency in assay [4] was 1.91 µM (active). Besides, the result in [9] was inactive.
`C[C@@H]1CC[C@H]2[C@@H](C)C(=O)O[C@@H]3O[C@@]4(C)CC[C@@H]1[C@]32OO4`: the Potency result in assay [1], in [2], in assay [3], in assay [4], in assay [5] and in assay [6] was “inactive” throughout. In addition, the Potency result in assay [7], in [8], in assay [11], in assay [12], in assay [13] and in [15] was “inactive” throughout. The Potency entry in assay [16] was “inactive”. Further, the compound was called inactive in assay [9]. In addition, the Potency in assay [14] is 4.22 µM (active).
On to `Cl/C=C\C[N+]12CN3CN(CN(C3)C1)C2`, for which the Potency entry in [1], in assay [2], in assay [3], in assay [4], in assay [5] and in assay [6] was “inactive” throughout. Moreover, the Potency entry in [7], in assay [8], in [10], in assay [11], in assay [12] and in [13] was “inactive” each time. Moreover, the Potency result in assay [14], in [15], in assay [16] and in assay [17] was “inactive” throughout. Also, the outcome in assay [9] was inactive.
